This passage reports Potency and activity change, negative = cytotoxicity results from PubChem BioAssay (NCATS).

Records with an inconclusive call do not appear. A number with no mark means an inactive call. Calls of active or inactive are those of the source. Calls follow the shape of the dose curve; as a rule, active = well fitted cell-killing curve with a large enough effect; inconclusive = small, poorly fitted or top-dose-only effect, or effect the other way; inactive = flat fitted curve, though single readings scatter.

Test in all cases: Primary qHTS to identify gynecologic anti-cancer compounds using libraries of approved drugs and bioactive compounds (AID 1345084); also: nearly all actives have a fitted effect of over 55% in size
A general note: Quantitative high-throughput screening tests each substance at several concentrations.

Test [1] concerns C33A. The note with it: Gynecologic cancer cell panel viability, ATPlite luminescence, 48 h; series mostly up to 57.5 µM. The method in brief: (§1)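 Measured: luminescence after ATPlite addition (15 min, RT). Exposure: 48 h, 37 C, 5% CO2.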
Background: Cellular ATP, detected with luciferase, serves as a proxy for viable cell number.

For test [2], the system named is CASKI. The note with it: Gynecologic cancer cell panel viability, ATPlite luminescence, 48 h; series mostly up to 57.5 µM. The procedure, abridged: as §1
Test [3] has as its system Es-2. The note with it: Gynecologic cancer cell panel viability, ATPlite luminescence, 48 h; series mostly up to 57.5 µM. The method in brief:
as §1

In test [4] the test system is HeLa. The note with it: Gynecologic cancer cell panel viability, ATPlite luminescence, 48 h; series mostly up to 57.5 µM. The procedure, abridged: as §1
Test [5] deals with Hek293T. The settings on record: Gynecologic cancer cell panel viability, ATPlite luminescence, 48 h, control line for the selectivity index; series mostly up to 57.5 µM. The method in brief: as §1
Test [6] has as its system JEG-3. The settings on record: Gynecologic cancer cell panel viability, ATPlite luminescence, 48 h; series mostly up to 57.5 µM. The procedure, abridged: as §1
In test [7] the test system is OV90. The settings on record: Gynecologic cancer cell panel viability, ATPlite luminescence, 48 h; series mostly up to 57.5 µM. The method in brief: as §1
% is scaled to controls: 0 for no effect and ±100 for the full control effect; potency is read from the fitted curve at half-maximal effect.

Take `COC(=O)N1CCN(C(=O)Cc2ccc(Cl)c(Cl)c2)[C@@H](CN2CCCC2)C1`: the Potency entry in test [1], in test [2], in test [3], in test [4], in test [5] and in test [6] was “inactive” throughout. Also, in test [7], the Potency entry is “inactive”.
Take `C/C=C(\C)C(=O)O[C@H]1[C@H](OC(C)=O)[C@]2(CO)[C@H](O)[C@H](O)[C@]3(C)C(=CCC4[C@@]5(C)CC[C@H](O[C@@H]6O[C@H](C(=O)O)[C@@H](O)[C@H](O[C@@H]7OC[C@H](O)[C@H](O[C@@H]8OC[C@H](O)[C@H](O)[C@H]8O)[C@H]7O)[C@H]6O[C@@H]6O[C@H](CO)[C@@H](O)[C@H](O)[C@H]6O)C(C)(C)C5CC[C@]43C)[C@@H]2CC1(C)C` (stereo partly specified): the activity change, negative = cytotoxicity in test [1] is 0.756% [at 6.55 µM]; in test [2], 13.6% [at 6.55 µM]; in test [3], -0.471% [at 6.55 µM]; in test [4], 10.9% [at 6.55 µM]; in test [5], -2.46% [at 6.55 µM]; in test [6] it was -2.67% [at 6.55 µM]. Also, the activity change, negative = cytotoxicity in test [7] is -10.1% [at 6.55 µM].
As to `CCCN1CCO[C@H]2c3cc(O)ccc3OC[C@@H]21`, the Potency entry in test [1], in test [2], in test [3], in test [4], in test [5] and in test [6] was “inactive” each time. In test [7], the Potency entry was “inactive”.
As to `C[C@@]12C[C@@H](c3ccoc3)OC(=O)C1CC[C@]1(C)[C@H]2[C@H]2C=C[C@]1(O)C(=O)O2` (stereo partly specified), the Potency entry in test [1], in test [2], in test [3], in test [4], in test [5] and in test [6] was “inactive” each time. In addition, in test [7], the Potency entry was “inactive”.
Turning to `COC1CC(O[C@H]2CC[C@]3(C=O)C4CC[C@]5(C)[C@@H](C6=CC(=O)OC6)CC[C@]5(O)[C@@H]4CC[C@]3(O)C2)OC(C)C1O[C@@H]1O[C@H](CO)[C@@H](O)[C@H](O)[C@H]1O` (stereo partly specified), the Potency in test [1] was 141 nM (active); in test [3], 355 nM (active); in test [4] it was 355 nM (active); in test [5] it was 501 nM (active).
Turning to `C/C=C(\C)C(=O)OC1CC2C(CC=C3CC(OC4CC(OC)C(OC5CC(OC)C(OC6OC(C)C(OC7OC(CO)C(O)C(O)C7O)C(OC)C6O)C(C)O5)C(C)O4)CCC32C)C2(O)CCC(C(C)=O)C12C` (stereo unspecified), the activity change, negative = cytotoxicity is 3.18% [at 11.6 µM] in test [1]; 19.1% [at 11.6 µM] in test [2]; 3.55% [at 11.6 µM] in test [3]; -1.26% [at 11.6 µM] in test [4]; 2.23% [at 11.6 µM] in test [5]; 1.45% [at 11.6 µM] in test [6]. The activity change, negative = cytotoxicity in test [7] was 8.31% [at 11.6 µM].
On to `C[C@@]1(C(=O)O)CC[C@]2(C)CC[C@]3(C)C4=CC(=O)c5cc(O)c(O)cc5[C@]4(C)CC[C@@]3(C)[C@@H]2C1`, for which the Potency result in test [1], in test [2], in test [3], in test [4], in test [5] and in test [6] was “inactive” each time. For the same compound, the Potency result in test [7] was “inactive”.
On to `C[C@H](NC(=O)Cc1cc(F)cc(F)c1)C(=O)N[C@@H]1N=C(c2ccccc2)c2ccccc2N(C)C1=O`, for which the Potency result in test [1], in test [2], in test [3], in test [4], in test [5] and in test [6] was “inactive” each time. Moreover, the Potency entry in test [7] is “inactive”.
`CC1=CC2/C=C(\C)CCC(O)C3OC(C)(C)OC3CC(=O)OC23C(=O)NC(CC(C)C)C3C1C` (stereo unspecified): the Potency entry in test [1], in test [2], in test [3], in test [4], in test [5] and in test [6] was “inactive” in each case. Besides, in test [7], the Potency result is “inactive”.
Consider `CCCCCOc1cc2c(cc1-c1cc(/C=C/C(=O)O)ccc1O)C(C)(C)CCC2(C)C`, for which the Potency entry in test [1], in test [2], in test [3], in test [4], in test [5] and in test [6] was “inactive” each time. Besides, in test [7], the Potency result was “inactive”.
On to `C[C@H]1O[C@@H](O[C@H]2C[C@@H](O)[C@]3(CO)C4C(CC[C@]3(O)C2)[C@@]2(O)CC[C@H](C3=CC(=O)OC3)[C@@]2(C)C[C@H]4O)[C@@H](O)[C@@H](O)[C@H]1O` (stereo partly specified), for which the Potency was 398 nM (active) in test [1]; 355 nM (active) in test [3]; 562 nM (active) in test [4]; 355 nM (active) in test [5]; 1120 nM (active) in test [7].
Turning to `COCC1OC(=O)c2coc3c2C1(C)C1=C(C3=O)C2CCC(=O)C2(C)CC1O` (stereo unspecified), the Potency result in test [1], in test [2], in test [3], in test [4], in test [5] and in test [6] was “inactive” in each case. Besides, the Potency entry in test [7] is “inactive”.
As for `C/C=C(\C)C(=O)OC1CC2C(C)(C)OC(=O)CC(OC(C)=O)C2(C)C2CC(OC(=O)C(C)C)C3(C)C(c4ccoc4)CC4OC43C12C` (stereo unspecified), the Potency result in test [1], in test [2], in test [3], in test [4], in test [5] and in test [6] was “inactive” throughout. Also, the Potency result in test [7] is “inactive”.
